According to PubChem BioAssay AID707 (Columbia University Molecular Screening Center, 2007):
Among all 91,000 compounds or so, about 310 (0.34%) were called active. Cut-off read from the data, not from the text of the source: active = inhibition above about 80%; inactive = the rest. Only a selection was taken, and actives are over-represented in it overall.

What follows are molecules tested against Bifunctional epoxide hydrolase 2 (Homo sapiens) (UniProt P34913) (assay: sEH enzyme activity blockers – biochemical, human sEH, primary screen (AID 707)). Details: recombinant human sEH enzymatic activity assay; at 2 µM; active compounds read high.
Sequence of Bifunctional epoxide hydrolase 2 (Homo sapiens) (P34913 whole entry, looked up): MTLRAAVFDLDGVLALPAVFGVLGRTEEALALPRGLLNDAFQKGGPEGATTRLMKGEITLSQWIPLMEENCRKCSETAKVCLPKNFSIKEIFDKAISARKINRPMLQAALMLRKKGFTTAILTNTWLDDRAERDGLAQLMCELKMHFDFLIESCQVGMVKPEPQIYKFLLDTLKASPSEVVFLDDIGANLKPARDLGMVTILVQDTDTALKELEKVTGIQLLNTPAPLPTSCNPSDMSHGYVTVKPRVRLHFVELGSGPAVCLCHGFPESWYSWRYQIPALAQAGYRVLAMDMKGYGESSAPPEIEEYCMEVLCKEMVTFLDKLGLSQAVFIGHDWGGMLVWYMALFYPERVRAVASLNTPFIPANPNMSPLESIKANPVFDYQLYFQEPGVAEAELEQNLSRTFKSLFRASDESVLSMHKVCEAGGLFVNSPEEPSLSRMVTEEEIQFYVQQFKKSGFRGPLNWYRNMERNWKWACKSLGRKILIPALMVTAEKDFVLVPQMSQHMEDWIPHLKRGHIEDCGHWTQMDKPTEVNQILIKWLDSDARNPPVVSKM

inhibition, active:
Cc1cccc(NC(=O)Nc2cccc(Oc3c(F)c(F)c(F)c(F)c3F)c2)c1 80.6%
CCc1ccc(/C=N/NC(=O)c2ccc(OC3CCCC3)cc2)s1 95.6%

inhibition, inactive:
CCOC(=O)C1=C(CN2CCc3ccccc32)NC(=O)NC1c1cc(C)ccc1C (stereo not drawn) -4.9%
O=C(COC(=O)c1ccccc1NC(=O)c1ccco1)Nc1ccc2c(c1)OC(F)(F)O2 28.3%
C=CCn1c(-c2ccc(Cl)cc2)ccc(C#N)c1=O -0.8%
CON(C)S(=O)(=O)c1ccc2c(c1)NC(=O)C1CCCN21 (stereo not drawn) -14.7%
O=C(CN1C(=O)NC2(CCCC2)C1=O)Nc1ccc(F)c(F)c1F -1.5%
COC(=O)CN(C(=S)Nc1ccc(Cl)cc1)C1CC(=O)N(c2ccc(OC)cc2)C1=O (stereo not drawn) 12.2%
COc1ccc2c(c1OC)C(=O)c1ccccc1C2=O -2.2%
Cc1nn(-c2ccccn2)c2c1C(c1ccncc1)C1=C(CC(C)(C)CC1=O)N2 (stereo not drawn) -0.7%
CCOC(=O)Nc1ccc(S(=O)(=O)N(C)C(C)C)cc1 1.6%
Cc1ccc2nc(Nc3ccccc3O)nc(-c3ccccc3)c2c1 0.8%
CCOc1ccc(C(=O)NC2CCN(S(=O)(=O)CC)CC2)cc1 -0.5%
N#Cc1cc([N+](=O)[O-])ccc1Oc1cccc(/C=N/NC(=O)c2ccc(Cl)cc2)c1 18.1%
Cc1nn(CC(=O)Nc2nc3ccccc3s2)c(C)c1[N+](=O)[O-] -6.1%
COc1cccc(NC(=O)C2c3cc(OC)c(OC)cc3C(=O)N(C)C2c2cccnc2)c1 (stereo not drawn) -8.1%
O=C(c1cccc(F)c1)N1CCN(c2ccc([N+](=O)[O-])c(N3CCCCC3)c2)CC1 6.5%
CCC(=O)OCc1c(C(F)(F)F)nn(C)c1Oc1cccc(C(F)(F)F)c1 7.8%
COC(=O)CNC(=O)c1ccccc1[N+](=O)[O-] -15.7%
Cc1ccc(-n2nc(N)c3c(=O)oc(N(C)C)nc32)cc1 10.2%
Cc1cc(/C=C2/SC(=O)N(CC(=O)OC(C)C)C2=O)c(C)n1C -9.2%
CC(=O)N(C)c1ccc(NC(=O)C(F)(F)F)cc1 3.7%
COc1cc(C(=O)N2CCN(C/C=C/c3ccccc3)CC2)cc(OC)c1C -12.7%
CC(C)NC(=O)NC(=O)COC(=O)c1ccc(NC(=O)CC#N)cc1 -6%
COc1ccccc1OCCNc1cc(N2CCOCC2)ccc1[N+](=O)[O-] -3.3%
COc1ccc(C(=S)Nc2ccccc2)cc1 4.8%
CCOc1ccc(NC(=O)Nc2cc(C)on2)cc1 2.9%
O=C(Nc1ccc2oc(-c3ccc4ccccc4c3)nc2c1)c1cccs1 34.6%
